According to PubChem BioAssay (NCATS):
Inconclusive results are not listed. Active and inactive are the calls of the source. Calls follow the shape of the dose curve; as a rule, active = well fitted cell-killing curve with a large enough effect; inconclusive = small, poorly fitted or top-dose-only effect; inactive = no such curve, though single readings can be large or run the other way.

Experiment: qHTS of pediatric cancer cell lines to identify multiple opportunities for drug repurposing: Primary screen for A673 cells (AID 1347092); also: nearly all actives have a fitted effect of over 45% in size
Conditions: A673 Ewing sarcoma viability, CellTiter-Glo ATP luminescence, 48 h; series mostly up to 46 µM
Description: Drug repurposing or repositioning has been offered as a strategy for drug development in oncology programs. This approach has special potential for childhood cancers and other rare or orphan diseases, where the expected return on new drug development has been a disincentive to pharmaceuticals. […] In this project we exploit the poly-pharmacology of drugs to discover new indications via phenotypic screening of a panel of 19 well-characterized cell lines derived from solid tumors seen in children and adolescents. The goal is to identify approved drugs with previously unrecognized anticancer properties that has the potential to reveal new mechanisms and biological processes involved in carcinogenesis or drug resistance. We employed a titration-based paradigm (quantitative high-throughput screening or qHTS), where all compounds were tested at multiple concentrations for their effect on cell viability. Concentration-response curves (CRCs) were derived directly from the primary screen, and both potency and efficacy values were used to identify compounds with robust bioactivity profiles. We screened the NIH Chemical Genomics Center (NCGC) Pharmaceutical Collection (NPC) and Mechanism Interrogation Plate (MIPE) small molecule collections of approved and investigational compounds against these cell lines; and measured metabolically active cells after 48 hours of compound treatment as a proxy for cell viability. […] Assay Submitter: Nathalia J. Martinez, National Center for Advancing Translational Sciences, National Institutes of Health, Rockville, MD, USA; email: natalia.martinez@nih.gov. Shen, M et al. Quantitative high-throughput phenotypic screening of pediatric cancer cell lines identifies multiple opportunities for drug repurposing. Oncotarget 2017 Dec 19;9(4):4758-4772. PMID 29435139.
The cells were obtained from University of North Carolina (UNC), Pediatric Preclinical Testing Program (PPT), and Coriell Institute (CI). qHTS cell viability assay: Cells were assayed in growth media at a density of 500-1,000 cells/well. Five microliters of cells were dispensed into 1,536-well, white, solid-bottom, TC-treated plates (Greiner Bio One) using a multidrop dispenser and incubated at 37 degrees C, 5% CO2, under a humidified atmosphere for 5 hours. Twenty-three nanoliters of compounds and controls (neutral control DMSO or positive control bortezomib at final concentration of 2.3 uM) were subsequently transferred by Kalypsys pintool. For primary screens, the MIPE collection was tested at 11-point dilutions (final concentrations range from 0.78 nM to 46 µM) and the NPC collection at 8-point dilutions (final concentrations range from 0.59 nM to 46 µM). Compounds tested in follow-up screens were assayed at 11-point dilutions. Cells were incubated for 48 hours, followed by addition of 3 uL of CellTiter-Glo (Promega). After a 15min incubation at room temperature, samples were analyzed for luminescence intensity using a ViewLux High-throughput CCD imager equipped with clear filters.
Potency is read from the fitted curve at half-maximal effect.

Which Potency does the source give for `CC1CNc2c(cccc2S(=O)(=O)N[C@@H](CCCN=C(N)N)C(=O)N2CC[C@@H](C)C[C@@H]2C(=O)O)C1` (stereo not given in full) here?
Its Potency is 5.9 µM (active).

For `CC(C)Oc1cc(Nc2nc(N[C@@H](C)c3ccc(F)cn3)ncc2Cl)[nH]n1`, which Potency is on record?
The Potency was 9.35 µM (active).

With `COc1ccc(-c2cc3nccn3c(Nc3ncccc3C(N)=O)n2)cc1OC` as the compound, how does the Potency read?
Its Potency is 1.48 µM (active).

For `O=C(O)C1=NC(C(=O)O)CC(C=CN2c3cc(O)c(OC4OC(CO)C(O)C(O)C4O)cc3CC2C(=O)O)=C1` (stereo not given), which Potency is on record?
Its Potency is “inactive”.

Which Potency does the source give for `CC(C)C[C@@H](N)[C@H](O)C(=O)N[C@H](C(=O)N[C@H](C(=O)N[C@@H](CC(=O)O)C(=O)O)C(C)C)C(C)C` here?
Its Potency is “inactive”.

With `Cc1ccc2c(=O)c3cccc(CC(=O)O)c3oc2c1C` as the compound, how does the Potency read?
Its Potency is 9.35 µM (active).

Which Potency does the source give for `Nc1ccc(-c2ccc3ncc4ccc(=O)n(-c5cccc(C(F)(F)F)c5)c4c3c2)cn1` here?
Its Potency is 0.003 µM (active).

Which Potency does the source give for `Cc1nc(NC(=O)N2CCC[C@@H]2C(N)=O)sc1-c1csc(C(C)(C)C)n1` here?
The Potency was 2.96 µM (active).

With `C[C@H]1[C@H](O)O[C@@H]2O[C@@]3(C)CC[C@@H]4[C@H](C)CC[C@@H]1[C@@]24OO3` as the compound, how does the Potency read?
Its Potency is 7.43 µM (active).

Which Potency does the source give for `CN(C)CCOc1ccc(C(=C(CCCl)c2ccccc2)c2ccccc2)cc1` here?
Its Potency is “inactive”.

Which Potency does the source give for `COc1cc2ncnc(Nc3cc(Br)c(O)c(Br)c3)c2cc1OC` here?
Its Potency is 0.0118 µM (active).

For `O=C(Nc1ccccc1)Nc1ccc(-c2ccc(C(=O)[C@H]3CCC[C@H]3C(=O)O)cc2)cc1`, which Potency is on record?
The Potency was 11.8 µM (active).

For `C[C@@H]1O[C@@H](O[C@H]2CC[C@@]3(C)[C@H](CC[C@@H]4[C@H]3C[C@@H](O)[C@]3(C)[C@@H](C5=CC(=O)OC5)CC[C@]43O)C2)C[C@H](O)[C@@H]1O[C@H]1C[C@H](O)[C@H](O[C@H]2C[C@H](O)[C@@H](O)[C@@H](C)O2)[C@H](C)O1` (stereo in doubt), which Potency is on record?
The Potency was 0.171 µM (active).

For `Cc1ccc(C(=O)N(CCCN)[C@@H](c2oc3cc(Cl)ccc3c(=O)c2Cc2ccccc2)C(C)C)cc1`, which Potency is on record?
The Potency was 0.001 µM (active).

For `COc1cc([C@@H]2c3cc4c(cc3[C@@H](O[C@@H]3O[C@@H]5CO[C@@H](C)O[C@@H]5[C@H](O)[C@@H]3O)[C@H]3COC(=O)[C@H]23)OCO4)cc(OC)c1O`, which Potency is on record?
The Potency was 1.48 µM (active).

With `CO[C@H]1O[C@@H]2O[C@@]3(C)CC[C@@H]4[C@@H](C)CC[C@@H]([C@H]1C)[C@@]24OO3` as the compound, how does the Potency read?
Its Potency is “inactive”.

With `NC1(C(=O)N[C@@H](CCO)c2ccc(Cl)cc2)CCN(c2ncnc3[nH]ccc23)CC1` as the compound, how does the Potency read?
Its Potency is 18.7 µM (active).

Which Potency does the source give for `C[C@@H](NC(=O)c1ncnc(N)c1Cl)c1ncc(C(=O)Nc2cc(C(F)(F)F)c(Cl)cn2)s1` here?
The Potency was 18.7 µM (active).

Which Potency does the source give for `O=c1[nH]c(=O)n([C@H]2C[C@@H](O)[C@@H](CO)O2)cc1I` here?
Its Potency is “inactive”.

For `CN1CCN(c2cccc(Nc3nc4c(-c5ccc(S(C)(=O)=O)cc5)cccn4n3)c2)CC1`, which Potency is on record?
Its Potency is 9.35 µM (active).

Which Potency does the source give for `Cc1ccc(NC(=O)Nc2cc(C(F)(F)F)ccc2F)cc1Nc1ccc2c(c1)NC(=O)C2=Cc1ccc[nH]1` here?
The Potency was 7.43 µM (active).

Which Potency does the source give for `CC[C@H]1OC(=O)[C@H](C)[C@@H](O[C@H]2C[C@@](C)(OC)[C@@H](O)[C@H](C)O2)[C@H](C)[C@@H](O[C@@H]2O[C@H](C)C[C@H](N(C)C)[C@H]2O)[C@](C)(O)C[C@H](C)C(=NOCOCCOC)[C@H](C)[C@@H](O)[C@]1(C)O` here?
Its Potency is “inactive”.

With `N#Cc1ccc(Oc2ccc3c(c2)COB3O)cc1` as the compound, how does the Potency read?
The Potency was “inactive”.

Which Potency does the source give for `COc1ccc(-c2cc(=O)c3c(O)cc(O[C@@H]4O[C@H](CO[C@@H]5O[C@@H](C)[C@H](O)[C@@H](O)[C@@H]5O)[C@@H](O)[C@H](O)[C@@H]4O)cc3o2)cc1O` here?
The Potency was 14.8 µM (active).

Which Potency does the source give for `C[C@@]1(C(=O)Nc2ccc(F)nc2)CCCN1c1nc(Nc2cc(C3CC3)[nH]n2)c2cccn2n1` here?
Its Potency is 0.0935 µM (active).

With `Cc1ccc2c(c1)c1c(n2CCc2ccc(C)nc2)CCN(C)C1` as the compound, how does the Potency read?
The Potency was “inactive”.

Which Potency does the source give for `Cc1ccccc1C(=O)c1ccc(Nc2ccc(Br)cc2N)cc1Cl` here?
Its Potency is 18.7 µM (active).

With `CCC(=O)OCC(=O)[C@@]1(OC(=O)CC)[C@@H](C)C[C@@H]2[C@H]3CCC4=CC(=O)C=C[C@]4(C)[C@@]3(F)[C@@H](O)C[C@@]21C` as the compound, how does the Potency read?
Its Potency is 1.87 µM (active).

For `COc1cc(N2CCN(C)CC2)ccc1Nc1nc(N)c(C(=O)c2c(Cl)cccc2Cl)s1`, which Potency is on record?
The Potency was 18.7 µM (active).

With `C[C@]12CC[C@@H]3c4ccc(O)cc4CC[C@H]3[C@H]1[C@@H](O)[C@@H](O)[C@H]2O` as the compound, how does the Potency read?
The Potency was 14.8 µM (active).

With `c1cc(OCCN2CCCCC2)cc(-c2n[nH]c3ccc(-c4ncn[nH]4)cc23)c1` as the compound, how does the Potency read?
Its Potency is 9.35 µM (active).

For `COc1cc(Cl)cn2c(-c3cccc(NC4CNC4)n3)cnc12`, which Potency is on record?
The Potency was 4.69 µM (active).

With `CC1(C)OC2CC3C4CC(F)C5=CC(=O)C=CC5(C)C4C(O)CC3(C)[C@]2(C(=O)CO)O1` (stereo not given in full) as the compound, how does the Potency read?
The Potency was “inactive”.

Which Potency does the source give for `CCNC(=O)[C@H]1O[C@@H](n2cnc3c(N)nc(NCCc4ccc(CCC(=O)O)cc4)nc32)[C@H](O)[C@H]1O` here?
The Potency was “inactive”.

Which Potency does the source give for `COc1nc(C)cnc1NS(=O)(=O)c1cccnc1-c1ccc(-c2nnco2)cc1` here?
Its Potency is “inactive”.

Which Potency does the source give for `NC(N)=Nc1nc(CSCCC(N)=NS(N)(=O)=O)cs1` here?
Its Potency is 11.8 µM (active).

Which Potency does the source give for `CC(C)N(CCCNC(=O)Nc1ccc(C(C)(C)C)cc1)C[C@H]1O[C@@H](n2cc(Br)c3c(N)ncnc32)[C@H](O)[C@H]1O` here?
The Potency was 18.7 µM (active).

For `CN(C)CCN(C)C(=O)c1ccc(NC(=O)Nc2ccc(-c3nc(N4CCOCC4)c4ccn(CC(F)(F)F)c4n3)cc2)cc1`, which Potency is on record?
The Potency was 2.96 µM (active).

For `Clc1ccc(COC(Cn2ccnc2)c2ccc(Cl)cc2Cl)c(Cl)c1` (stereo not given), which Potency is on record?
Its Potency is 23.5 µM (active).

With `O=c1[nH]c(=O)n([C@H]2C[C@@H](O)[C@@H](CO)O2)cc1C(F)(F)F` as the compound, how does the Potency read?
The Potency was 3.72 µM (active).
